{"source": "PubChem BioAssay"}
{"assay": "anti-His antibody binders, primary screen, artefact control for SMM control protein annotation, biochemical, small-molecule microarray, 635 nm fluorescence (AID 1128);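 also: score merges feature fluorescence with signal-to-noise for each printed compound spot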", "settings": "anti-His Alexa647 antibody binding, higher = more signal"}
{"smiles": "C=CC[C@@H]1C=C[C@H](ON=C2c3cc(OC)ccc3O[C@H](c3cccc(OC)c3)[C@H]2O)[C@@H](CO)O1", "composite z-score": -0.738}
{"smiles": "COCCOC(=O)N1C(=O)[C@@]2(c3cc(C#CCNC(N)=O)ccc31)[C@H](c1ccc(O)cc1)N1[C@H](c3ccccc3)[C@H](c3ccccc3)OC(=O)[C@H]1[C@@H]2C(=O)N1CCCCCCC1", "composite z-score": 0.127}
{"smiles": "CC(C)(C)N1C(=O)[C@H]2[C@H]3[C@H](O)[C@H](O)CC(=NOCc4ccccc4)[C@@H]3CC[C@H]2C1=O", "composite z-score": 0.94}
{"smiles": "O=C1C[C@]2(c3ccc([N+](=O)[O-])cc3)C(=O)N(CCN3CCOCC3)c3cc(CO)ccc3[C@H]2N1CC12CC3CC(CC(C3)C1)C2", "composite z-score": -0.585}
{"smiles": "CC[C@@H](c1ccccc1)n1c(=O)n2n(c1=O)[C@H]1[C@H](O)[C@@H]3O[C@@H]3C(=NOCC(C)C)[C@H]1CC2", "composite z-score": 0.356}
{"smiles": "O=C1[C@H]2[C@H]3[C@H](O)[C@H](O)CC(=NO[C@@H]4O[C@H](CO)[C@@H](O)[C@H](O)[C@H]4O)[C@@H]3CC[C@H]2C(=O)N1Cc1ccc2c(c1)OCO2", "composite z-score": 0.715}
{"smiles": "CC(C)=C1C(=O)C(c2ccccc2)=C2CN3C(=O)N(CCc4ccccc4)C(=O)[C@]3(Cc3ccc(F)cc3)[C@H]21", "composite z-score": 1.59}
{"smiles": "CO[C@@H]1COC(=O)CCC[C@@H](C)[C@H](OC)COC(=O)[C@H](Cc2ccccc2)NC(=O)CC=C[C@H]1C", "composite z-score": 0.393}
{"smiles": "Cc1ccc(F)cc1S(=O)(=O)N[C@@H]1CCN(Cc2ccc(CC(C)C)cc2)C1", "composite z-score": -0.016}
{"smiles": "CC(C)[Si]1(C(C)C)O[C@@H](c2ccccc2)c2cc(C3CC3)nc(-c3ccccc3)c21", "composite z-score": -0.829}
{"smiles": "COC(=O)[C@@]1(Cc2ccc(F)cc2)[C@H]2c3cc(C(=O)N(C)C)n(Cc4ccc(OC)c(OC)c4)c3C[C@H]2CN1C(=O)c1ccccc1", "composite z-score": 0.835}
{"smiles": "CCOC(=O)CCN1C(=O)[C@H]2[C@H]3[C@H](O)C=CC(=O)[C@@H]3CC[C@H]2C1=O", "composite z-score": 0.147}
{"smiles": "C[C@H](c1ccccc1)N1C(=O)[C@H]2[C@@H]3C(=CC[C@H]2C1=O)C(=O)[C@H]1O[C@H]1[C@H]3O", "composite z-score": 1.36}
{"smiles": "CS(=O)(=O)CCOC(=O)C1=CC(CCCO)=CC(c2cccs2)N(Cc2cccc(OC(F)(F)F)c2)C=C1C(=O)OCCS(C)(=O)=O", "note": "(configuration not stated)", "composite z-score": 0.97}
{"smiles": "O=C1[C@H]2[C@H]3[C@H](O)[C@H](O)CC(=NO[C@@H]4O[C@H](CO)[C@@H](O)[C@H](O)[C@H]4O)[C@H]3CC[C@H]2C(=O)N1Cc1ccc2c(c1)OCO2", "composite z-score": 1.01}
{"smiles": "Cc1cc2c(nc1C)CCCN2CC(C)ON=C1[C@H]2CCn3c(=O)n(-c4ccccc4)c(=O)n3[C@H]2[C@H](O)[C@@H]2O[C@H]12", "note": "(some centres not stated)", "composite z-score": -0.674}
{"smiles": "Cc1cc(C)c(-c2cc([C@H](C)ON=C3[C@H]4CCn5c(=O)n(-c6ccccc6)c(=O)n5[C@H]4[C@H](O)[C@@H]4O[C@H]34)on2)c(C)c1", "composite z-score": -0.286}
{"smiles": "COc1ccc([Si](C)(C)[C@@H]2[C@@H](CCO)O[C@]3(C(=O)N(Cc4ccc(NC(C)=O)cc4)c4ccccc43)[C@H]2C)cc1", "composite z-score": 1.92}
{"smiles": "c1ccc(C2NCCc3c2[nH]c2ccccc32)cc1", "note": "(configuration not stated)", "composite z-score": 0.191}
{"smiles": "CC(=O)C[C@H](O)[C@@H](NC(=O)OC(C)(C)C)C(C)C", "composite z-score": -0.0599}
{"smiles": "CO[C@H]1O[C@H](CO)[C@@H](OC(=O)Nc2ccc(C#N)cc2)[C@H](OC(=O)c2cc3ccccc3[nH]2)[C@H]1OC(=O)c1cc2ccccc2[nH]1", "composite z-score": 2.87}
{"smiles": "CO[C@@H]1COC(=O)[C@@H]2CCCN2C(=O)[C@@H](C)COC(=O)[C@H](COCc2ccccc2)NC(=O)CC=C[C@H]1C", "composite z-score": 0.284}
{"smiles": "COc1ccc(O[C@H]2C=C[C@@H](c3ccccc3)O[C@@H]2COC(=O)CCC(C)=NO[C@H](C)c2cn([C@@H]3COC[C@H]3O)nn2)cc1", "composite z-score": 1}
{"smiles": "CC(CCC(=O)OC[C@H]1O[C@H](C#Cc2ccccc2)C=C[C@@H]1Oc1ccc(C)cc1)=NO[C@@H](C)c1cn([C@H](CO)Cc2ccccc2)nn1", "composite z-score": 1.35}
{"smiles": "CO[C@H]1COC(=O)[C@H](C)COC(=O)CC=C[C@@H](C)[C@H](OC)COC(=O)CC=C[C@@H]1C", "composite z-score": 0.0475}
{"smiles": "CCc1cccc(NC(=O)O[C@H]2[C@H](OC(=O)Nc3ccc4c(c3)OCO4)[C@@H](OC(=O)Nc3ccc4c(c3)OCO4)[C@@H](OC)O[C@@H]2CO)c1", "composite z-score": 0.646}
{"smiles": "CCOC(=O)C[C@H]1[C@H](OC(=O)c2cc3ccccc3oc2=O)[C@@H](NC(=O)c2ccc3ccccc3n2)c2cc(OCCCO)ccc2N1C(=O)c1ccccc1", "composite z-score": 1.06}
